Compound activity (PubChem BioAssay)
Shown is part of a subset that was picked to be rich in hits.
15-hLO-2 inh – inhibitors of human 15-lipoxygenase 2 (ALOX15B); AID 881; Potency, µM (doses to about 57.1 µM), for inactives: top-dose activity change, negative = inhibition, most hits filed as inhibitors; purified 15hLO-2, xylenol orange hydroperoxide absorbance; O15296; 0.56% of 110,000 active; also: potency is read from the fitted curve at half-maximal effect; nearly all actives have a fitted effect of over 60% in size
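Purified human 15hLO-2 (50 nM) preincubated 15 min with compound, then 45 uM arachidonic acid for 90 min at RT in 25 mM Hepes pH 7.5, 0.01% Triton X-100. Hydroperoxide detected by Fe-xylenol orange; 573/405 nm absorbance ratio.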
IMPase Li inh – cell-permeable IMPase inhibitors with lithium potentiation. AID 1457. Potency, µM (doses to about 59.4 µM), inactives show at the highest dose activity, negative = IMPase inhibition, most hits filed as inhibitors. 0.35% of 210,000 active. CHO-M1 cells, IP1 TR-FRET (IP-One), carbachol + lithium;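 also: IP1 builds up when IMPase is blocked and the TR-FRET signal falls; potency is read from the fitted curve at half-maximal effect; plate controls were basal vehicle for no effect and high inhibitor control for full effect; nearly all actives have a fitted effect of over 50% in size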
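Lithium-sensitised IP1 accumulation assay; M1-expressing CHO cells treated 30 min at 37C with compound. Competitive antibody detection by time-resolved FRET followed a 10 min room-temperature lysis step.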
12-hLO inh – inhibitors of human 12-lipoxygenase (ALOX12); purified 12-hLO, xylenol orange hydroperoxide absorbance; 0.12% of 150,000 active; Potency, µM (series often up to 57.1 µM), for the others: at the highest dose activity change, negative = inhibition, most hits filed as inhibitors; P18054; also: potency is read from the fitted curve at half-maximal effect; nearly all actives have a fitted effect of over 55% in size
Target sequence (P18054 whole entry, looked up): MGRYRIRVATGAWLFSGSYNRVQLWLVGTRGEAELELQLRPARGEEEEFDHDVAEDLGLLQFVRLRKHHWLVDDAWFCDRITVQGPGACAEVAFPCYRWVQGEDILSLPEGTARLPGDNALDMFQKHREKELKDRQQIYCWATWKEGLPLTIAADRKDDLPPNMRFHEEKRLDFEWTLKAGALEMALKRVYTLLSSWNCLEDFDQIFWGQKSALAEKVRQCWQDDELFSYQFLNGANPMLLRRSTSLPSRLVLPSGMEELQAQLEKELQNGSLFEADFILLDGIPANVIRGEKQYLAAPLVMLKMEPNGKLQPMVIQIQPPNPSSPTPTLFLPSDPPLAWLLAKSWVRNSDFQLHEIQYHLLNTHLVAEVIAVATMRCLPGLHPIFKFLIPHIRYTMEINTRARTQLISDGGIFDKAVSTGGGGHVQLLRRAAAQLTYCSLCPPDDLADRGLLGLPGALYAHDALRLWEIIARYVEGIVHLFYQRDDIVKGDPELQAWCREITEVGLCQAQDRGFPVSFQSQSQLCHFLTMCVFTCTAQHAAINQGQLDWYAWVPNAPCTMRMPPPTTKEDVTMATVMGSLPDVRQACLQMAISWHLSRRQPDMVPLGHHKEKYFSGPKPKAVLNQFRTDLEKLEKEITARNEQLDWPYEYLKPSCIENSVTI
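150 nM 12hLO, 25 mM Hepes pH 7.0 + 0.01% Triton X-100; cpd preinc 15 min RT; 40 uM arachidonic acid, 30 min RT; Fe-XO 30 min; A573/A405 ratio as read-out.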
IMPase inh – cell-permeable inhibitors of inositol monophosphatase (IMPase); CHO-M1 cells, IP1 accumulation, HTRF TR-FRET ratio; inhibition (IP1 accumulation), % at 46.1 µM; P97697; AID 901; 120,000 tested, under 10 active; active = well fitted curve in the direction sought with a large enough effect in the signal ratio, not every such curve was filed as active; inconclusive = small, poorly fitted or top-dose-only effect, or a change in a side signal; inactive = no such curve, though single readings can be large or run the other way; the % refers to the signal ratio;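 also: cells stimulated with carbachol in lithium chloride buffer; plate controls were DMSO basal wells for no effect and reference inhibitor wells for full effect; higher means more IMPase inhibition seen as more IP1 and lower FRET ratio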
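In this qHTS, compounds (final up to 46 uM) act on CHO-M1 cells that are then activated through the M1 receptor with carbachol, in pH 7.4 buffer containing 50 mM LiCl, for 30 min. IP1 accumulation is quantified by the IP-One immunoassay.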
The depositor's hits bear a star; [ ] = another dose, or the depositor's remark. Unless noted, calls follow the shape of the dose curve; as a rule, active = well fitted curve in the direction sought with a large enough effect; inconclusive = small, poorly fitted or top-dose-only effect, or another doubt; inactive = no such curve, though single readings can be large; an effect the other way counts as inactive or inconclusive. Unless noted, % is scaled to controls: 0 for no effect and ±100 for the full control effect.

Results for Cc1cc(S(=O)(=O)Nc2ccccc2C(=O)O)ccc1F ?
12-hLO inh: -1%

What do the screens show for `COc1ccc(C(=O)Nc2ccc(N3CCN(c4ccc(OC)cc4)CC3)c(C#N)c2)cc1`?
15-hLO-2 inh: -6%; IMPase Li inh: 1.8µM*; 12-hLO inh: 6%; IMPase inh: inconclusive

What do the screens show for `O=C(O)c1cc2c(cc1S(=O)(=O)O)[C@H]1[C@@H](C3[C@H]2[C@@]2(Cl)C(Cl)=C(Cl)C3(Cl)C2(Cl)Cl)[C@]2(Cl)C(Cl)=C(Cl)C1(Cl)C2(Cl)Cl` (some centres undefined)?
IMPase Li inh: -8%

Results for CCOC(=O)c1cc(-c2ccccc2)sc1NC(=O)COC(=O)c1cccc(S(N)(=O)=O)c1 ?
IMPase Li inh: 2%

Results for O=C(O)C1CCC(Cn2c(SCc3cc(=O)n4cc(Br)ccc4n3)nc3ccsc3c2=O)CC1 (centres undefined) ?
IMPase Li inh: 10µM*

Results for COc1ccc(-c2nc3cnc(N(C)C)nc3n(C)c2=O)cc1 ?
15-hLO-2 inh: -2%; IMPase Li inh: -4%

How did O=C(NC(=S)NCCc1ccccc1)c1ccccc1 do in these assays?
15-hLO-2 inh: 13µM*; IMPase Li inh: 31%[38.3 µM]; 12-hLO inh: 18µM*; IMPase inh: 8

What do the screens show for `COCCCN1C(=O)C(=O)/C(=C(/O)c2ccc(OCC(C)C)cc2)C1c1cccnc1` (centres undefined)?
15-hLO-2 inh: 8%; IMPase Li inh: inconclusive; 12-hLO inh: 5%; IMPase inh: -4

How did Cc1ccc(Sc2c(C=O)c3ccccc3n2C)cc1 do in these assays?
15-hLO-2 inh: 0%; IMPase Li inh: inconclusive; 12-hLO inh: -1%; IMPase inh: inconclusive

Results for C[C@@]12CC[C@H]3[C@H](CC=C4C[C@@H](O)CC[C@@]43C)[C@@H]1CC[C@@H]2N(CCO)CCO ?
15-hLO-2 inh: -2%[11.4 µM]; 12-hLO inh: 2%[11.4 µM]

How did O=C(Nc1ccc2c(c1)OCCO2)c1cc(-c2ccccn2)nc2ccc(Br)cc12 do in these assays?
IMPase Li inh: 13µM*

How did O=C1NC2(CCCCC2)NN1c1ccccc1 do in these assays?
15-hLO-2 inh: inconclusive; IMPase Li inh: -25%[38.3 µM]; 12-hLO inh: 4µM*; IMPase inh: -6

How did N#Cc1cc2c([nH]c1=S)CCCCCC2 do in these assays?
15-hLO-2 inh: 25µM*; IMPase Li inh: -15%[38.3 µM]; 12-hLO inh: inconclusive; IMPase inh: -3

What do the screens show for `O=C(c1[nH]o[n+](=O)c1C(=O)c1csc2ccccc12)c1csc2ccccc12`?
15-hLO-2 inh: -3%[11.4 µM]; 12-hLO inh: -4%[11.4 µM]

What do the screens show for `COc1ccc2cnoc(=O)c2c1OC`?
IMPase Li inh: -23%

How did CN(C)C(=S)SC(=S)N(C)C do in these assays?
15-hLO-2 inh: -3%[0.0915 µM]; IMPase Li inh: 18%; 12-hLO inh: -3%[0.00818 µM]

How did CC1=CS/C(=C(/C#N)C(=O)NCc2ccco2)N1c1ccccc1 do in these assays?
15-hLO-2 inh: 2%; IMPase Li inh: -2%[38.3 µM]; 12-hLO inh: 2%; IMPase inh: -1

What do the screens show for `CCCOc1ccc(C(=O)Nc2ccc3oc(-c4ccc5ccccc5c4)nc3c2)cc1`?
IMPase inh: -12

How did Nc1ccc(-c2nc3cc(N)ccc3s2)cc1 do in these assays?
IMPase Li inh: -17%

How did CCOc1ccc2cc(C#N)c(SCC(=O)NC(C)CC)nc2c1 (centres undefined) do in these assays?
15-hLO-2 inh: -25%; IMPase Li inh: 3.5µM*; 12-hLO inh: -5%; IMPase inh: inconclusive

What do the screens show for `NCCOC[C@H](N)C(=O)O`?
15-hLO-2 inh: -9%[11.4 µM]; IMPase Li inh: -10%; 12-hLO inh: 1%[11.4 µM]

Results for COC(=O)c1ccc(C(=O)OC)c(NC(=O)COC(=O)c2ccccc2OC)c1 ?
IMPase Li inh: 11µM*; 12-hLO inh: -1%

Results for S=C(NCCC(c1ccccc1)c1ccccc1)Nc1ccc(Cl)cc1 ?
15-hLO-2 inh: 25µM*; IMPase Li inh: 11%[38.3 µM]; 12-hLO inh: inconclusive; IMPase inh: 4

Results for CC[C@H](c1ccc(O)cc1)[C@@H](CC)c1ccc(O)cc1 ?
15-hLO-2 inh: 10µM*; IMPase Li inh: 16%; 12-hLO inh: -20%[25.6 µM]; IMPase inh: 6[20.6 µM]

Results for CC(=O)N1CCN(c2ccc(NCc3ccc(F)cc3)cc2)CC1 ?
15-hLO-2 inh: 25µM*; IMPase Li inh: 12%[38.3 µM]; 12-hLO inh: inconclusive; IMPase inh: 15

How did O=C(O)c1cc(-c2ccc(Cl)s2)nc2ccccc12 do in these assays?
IMPase Li inh: 11µM*

How did COc1ccc2[nH]c(=O)c(C(c3nnnn3C(C)(C)C)N(Cc3ccco3)CC3CCCO3)cc2c1 (centres undefined) do in these assays?
15-hLO-2 inh: -5%; IMPase Li inh: 16µM*; 12-hLO inh: -8%; IMPase inh: 2

What do the screens show for `N#CC1=C2SCN(Cc3ccco3)CN2C(=O)CC1c1c(F)cccc1Cl` (centres undefined)?
15-hLO-2 inh: inconclusive; IMPase Li inh: -5%[38.3 µM]; 12-hLO inh: -7%; IMPase inh: -7

Results for COc1c2ccoc2nc2c(OC)c(O[C@@H]3O[C@H](C)[C@@H](O)[C@@H](O)[C@H]3O)ccc12 ?
IMPase Li inh: 5%

Results for O=C(Nc1ccc(O)c2c(=O)cc(-c3ccccc3Cl)oc12)c1ccc(Br)cc1 ?
15-hLO-2 inh: inconclusive; IMPase Li inh: -1%; 12-hLO inh: -11%[0.00818 µM]

What do the screens show for `COc1ccc2cc(CN(CC3COCCO3)S(=O)(=O)c3ccc(Cl)cc3)c(=O)[nH]c2c1` (centres undefined)?
15-hLO-2 inh: -9%; IMPase Li inh: 7.1µM*; 12-hLO inh: -3%; IMPase inh: 8

Results for CCN(CC)CCn1c(-c2ccccc2)nc2c(NCCOC)nc(C)nc21 ?
15-hLO-2 inh: 24%; IMPase Li inh: 3%; 12-hLO inh: -2%

How did COc1ccc(C(=O)Nc2cccc3c2C(=O)NC3=O)cc1S(=O)(=O)N1CCOCC1 do in these assays?
15-hLO-2 inh: -15%; IMPase Li inh: 10µM*; 12-hLO inh: 9%; IMPase inh: -4

Results for C=C(CO)C1Cc2c(ccc3c(=O)c4c(oc23)COc2cc(OC)c(OC)cc2-4)O1 (centres undefined) ?
15-hLO-2 inh: -15%; IMPase Li inh: 18%; 12-hLO inh: -3%; IMPase inh: -8

What do the screens show for `C=C(C)C(=O)/C=C/c1ccc(C(F)(F)F)cc1`?
IMPase Li inh: 12%; 12-hLO inh: 2%

How did N#CC1=C2SCN(c3ccccc3)CN2C(=O)CC1c1c(Cl)cccc1Cl (centres undefined) do in these assays?
15-hLO-2 inh: 7.9µM*; IMPase Li inh: 16%[38.3 µM]; 12-hLO inh: 28µM*; IMPase inh: 4

Results for COC(=O)c1cc(C#N)c(NCc2ccc(Cl)cc2Cl)nc1C ?
15-hLO-2 inh: -12%; IMPase Li inh: 8.9µM*; 12-hLO inh: -3%; IMPase inh: -6

What do the screens show for `N#Cc1c(N)[nH]c(=S)c(C#N)c1-c1ccccc1`?
15-hLO-2 inh: inconclusive; IMPase Li inh: 13µM*; 12-hLO inh: -11%; IMPase inh: inconclusive

What do the screens show for `N=c1c(C(=O)NC2CCCC2)cc2c(=O)n3ccccc3nc2n1C1CCCC1`?
15-hLO-2 inh: -16%; IMPase Li inh: -6%[38.3 µM]; 12-hLO inh: 32µM*; IMPase inh: 5

Results for Cc1cccc(NC(=O)CSC2=Nc3ccccc3C3=NC(CC(=O)NCc4cccs4)C(=O)N23)c1 (centres undefined) ?
IMPase inh: 2
